In PubChem BioAssay (NCATS) one finds Potency and outcome data, which are given here for 34 compounds.

Inconclusive results are not listed. Entries that show only a call come without a potency. More than one record can exist for a structure, and the calls need not agree. Active and inactive are the calls of the source. Calls come from the whole dose curve; as a rule, active = well fitted curve in the direction sought with a large enough effect; inconclusive = small, poorly fitted or top-dose-only effect, or another doubt; inactive = no such curve, though single readings can be large; an effect the other way counts as inactive or inconclusive.

Chain of Phospholipid hydroperoxide glutathione peroxidase GPX4 (Homo sapiens) (P36969 whole entry, looked up): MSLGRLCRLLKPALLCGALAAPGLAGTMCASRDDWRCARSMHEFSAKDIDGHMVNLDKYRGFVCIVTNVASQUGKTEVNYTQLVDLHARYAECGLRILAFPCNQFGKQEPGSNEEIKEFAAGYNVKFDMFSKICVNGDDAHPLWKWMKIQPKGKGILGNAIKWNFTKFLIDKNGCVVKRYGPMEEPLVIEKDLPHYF

For the first experiment, the target named is Phospholipid hydroperoxide glutathione peroxidase GPX4 (Homo sapiens) (UniProt P36969). As to the kind of experiment: Primary qHTS Assay for Inhibitors of Recombinant Selenoprotein Glutathione Peroxidase 4 (GPX4) (AID 1845192). Note: nearly all actives have a fitted effect of over 65% in size. Note: potency is the fitted concentration of half-maximal effect. The conditions noted are these: recombinant GPX4, GR-coupled NADPH fluorescence, 15 min; series mostly up to 50 µM. The procedure, abridged:
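NADPH consumption followed by fluorescence at 340/450 nm, t=0 and after 15 min at room temperature. Reaction started with cumene hydroperoxide (0.5 mM final) after 30 min compound–GPX4 preincubation; final 200 nM GPX4, 100 nM GR, 1 mM GSH, 0.5 mM NADPH.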
Consider `CN(C)CCOC(c1ccccc1)c1ccccc1`, for which the Potency result was “inactive”. For the compound `CN1C2CCC1CC(OC(=O)C(CO)c1ccccc1)C2` (stereo not drawn), the Potency entry was “inactive”. For `CCN1CCCC1CNC(=O)c1cc(S(=O)(=O)CC)c(N)cc1OC` (stereo not drawn), the Potency result is “inactive”. With `O=C(Nc1ccc([N+](=O)[O-])cc1Cl)c1cc(Cl)ccc1O`, the Potency entry is “inactive”. The same measure, in the same setting: in the case of `O=C1Cc2cc(CCN3CCN(c4nsc5ccccc45)CC3)c(Cl)cc2N1` it was 15.8 µM (active) and inactive; in that of `CC[C@@]1(O)C(=O)OCc2c1cc1n(c2=O)Cc2cc3c(CN(C)C)c(O)ccc3nc2-1`, “inactive”. `CS(=O)(=O)Nc1ccc([N+](=O)[O-])cc1Oc1ccccc1`: the Potency entry was “inactive”. The same measure, in the same setting: in the case of `Cc1cc(C(C)(C)C)c(O)c(C)c1CC1=NCCN1` it was “inactive”; in that of `CS(=O)(=O)CCNCc1ccc(-c2ccc3ncnc(Nc4ccc(OCc5cccc(F)c5)c(Cl)c4)c3c2)o1`, “inactive”; in that of `CC(=O)OCC(CCn1cnc2cnc(N)nc21)COC(C)=O`, “inactive”. On the same count and under the same terms, in the case of `NCCS(=O)(=O)O` it was “inactive”; in that of `O=C1c2c(O)ccc(O)c2C(=O)c2c(NCCNCCO)ccc(NCCNCCO)c21`, “inactive”. Same read-out and setting: in the case of `O=C(C1CCCCC1)N1CC(=O)N2CCc3ccccc3C2C1` (stereo not drawn) it was “inactive”; in that of `Cc1cc(C(C)(C)C)cc(C)c1CC1=NCCN1`, “inactive”; in that of `NC(=O)OCC(COC(N)=O)c1ccccc1`, “inactive”. Regarding `CC(C)C(=O)Nc1ccc([N+](=O)[O-])c(C(F)(F)F)c1`, the Potency entry was “inactive”. Regarding `CC1(C)O[C@H]2CC(=O)OC[C@]23[C@H]2CC[C@@]4(C)[C@H](c5ccoc5)OC(=O)[C@H]5O[C@]54[C@]2(C)C(=O)C[C@@H]13`, the Potency entry was “inactive”.

With `CCC1(c2ccccc2)C(=O)NCNC1=O`, the Potency result is “inactive”. Consider `CCOC(=O)Nc1ccc(NCc2ccc(F)cc2)nc1N`, for which the Potency result was “inactive”. `CN1CCC(=C2c3ccccc3CC(=O)c3sccc32)CC1`: the Potency result is “inactive”.

Turning to `Cn1c(=O)c2[nH]cnc2n(C)c1=O`, the Potency entry is “inactive”. Take `CN1CCN(CCCN2c3ccccc3Sc3ccc(Cl)cc32)CC1`: the Potency result is “inactive”. Take `Clc1ccc2c(c1)C(N1CCNCC1)=Nc1ccccc1O2`: the Potency result is “inactive”.

As to `CC#C[C@]1(O)CC[C@H]2[C@@H]3CCC4=CC(=O)CCC4=C3[C@@H](c3ccc(N(C)C)cc3)C[C@@]21C`, the Potency entry is “inactive”. For `Cn1cnc2c1c(=O)[nH]c(=O)n2C`, the Potency result was “inactive”.

`O=C(c1ccc(F)cc1)C1CCN(CCn2c(=O)[nH]c3ccccc3c2=O)CC1`: the Potency entry was “inactive”. Still for that read-out and setting: under `CN(CCOc1ccc(NS(C)(=O)=O)cc1)CCc1ccc(NS(C)(=O)=O)cc1` stands “inactive”. Take `NC(=O)NO`: the Potency entry was “inactive”. With `CNCCCC12CCC(c3ccccc31)c1ccccc12`, the Potency entry is “inactive”. With `COc1ccc(CCN(C)CCCC(C#N)(c2ccc(OC)c(OC)c2)C(C)C)cc1OC` (stereo not drawn), the Potency entry is “inactive”. As to `Cc1ccc(-c2cc(C(F)(F)F)nn2-c2ccc(S(N)(=O)=O)cc2)cc1`, the Potency result is “inactive”. For the compound `Nc1nc2c(ncn2COC(CO)CO)c(=O)[nH]1`, the Potency entry was “inactive”. For `CN(C)CCCN1c2ccccc2CCc2ccc(Cl)cc21`, the Potency result is “inactive”.

Regarding `COc1ccccc1N1CCN(CC(O)COc2cccc3ccccc23)CC1` (stereo not drawn), the Potency result was “inactive”.

The target in a further experiment is Luciferin 4-monooxygenase (Photinus pyralis) (UniProt P08659). The experiment can be described thus: Primary firefly luciferase (FLuc) qHTS assay for identification of artifact compounds. (AID 1845220). Note: nearly all actives have a fitted effect of over 60% in size. The conditions noted are these: purified firefly luciferase, luminescence, 5 min; series mostly up to 54.1 µM. A digest of the protocol:
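FLuc 10 nM; luciferin 10 uM; ATP 10 uM; Tris-acetate pH 7.6, Mg-acetate 10 mM; 15 min RT preincubation; 5 min reaction; luminescence.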
As for `O=C1Cc2cc(CCN3CCN(c4nsc5ccccc45)CC3)c(Cl)cc2N1`, the compound was called inactive.

In the case of `CC[C@@]1(O)C(=O)OCc2c1cc1n(c2=O)Cc2cc3c(CN(C)C)c(O)ccc3nc2-1`, the outcome was inactive.

On to `Cc1cc(C(C)(C)C)c(O)c(C)c1CC1=NCCN1`, for which the call was inactive.

With `CS(=O)(=O)CCNCc1ccc(-c2ccc3ncnc(Nc4ccc(OCc5cccc(F)c5)c(Cl)c4)c3c2)o1`, the outcome was inactive. For `CC1(C)O[C@H]2CC(=O)OC[C@]23[C@H]2CC[C@@]4(C)[C@H](c5ccoc5)OC(=O)[C@H]5O[C@]54[C@]2(C)C(=O)C[C@@H]13`, the compound was called inactive. Still for that read-out and setting: in the case of `Clc1ccc2c(c1)C(N1CCNCC1)=Nc1ccccc1O2` it was “inactive”; in that of `O=C(c1ccc(F)cc1)C1CCN(CCn2c(=O)[nH]c3ccccc3c2=O)CC1`, “inactive”; in that of `CNCCCC12CCC(c3ccccc31)c1ccccc12`, “inactive”. For the compound `Cc1ccc(-c2cc(C(F)(F)F)nn2-c2ccc(S(N)(=O)=O)cc2)cc1`, the call was inactive.

Test system in another experiment: not listed separately
The experiment can be described thus: Primary fluorescence-based thiol-reactive (MSTI) qHTS assay for identification of artifact compounds. (AID 1845221).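 Note: thiol-reactive compounds lower the probe fluorescence signal; nearly all actives have a fitted effect of over 65% in size.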 As to conditions: MSTI thiol-reactivity probe, 1 h; series mostly up to 53.8 µM. The procedure, abridged: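 Reactivity toward the thiol probe MSTI (4 uM) is scored by fluorescence at Ex/Em 525/598 nm after 1 h at room temperature. Acetyl-MSTI and MSTI define the activity scale.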
(In general: qHTS replaces the single test concentration by a dilution series.)
On to `CC[C@@]1(O)C(=O)OCc2c1cc1n(c2=O)Cc2cc3c(CN(C)C)c(O)ccc3nc2-1`, for which the compound was called inactive. For the compound `CS(=O)(=O)CCNCc1ccc(-c2ccc3ncnc(Nc4ccc(OCc5cccc(F)c5)c(Cl)c4)c3c2)o1`, the call was inactive. For `CC1(C)O[C@H]2CC(=O)OC[C@]23[C@H]2CC[C@@]4(C)[C@H](c5ccoc5)OC(=O)[C@H]5O[C@]54[C@]2(C)C(=O)C[C@@H]13`, the outcome was inactive. On the same count and under the same terms, under `Clc1ccc2c(c1)C(N1CCNCC1)=Nc1ccccc1O2` stands “inactive”; under `O=C(c1ccc(F)cc1)C1CCN(CCn2c(=O)[nH]c3ccccc3c2=O)CC1`, “inactive”; under `CNCCCC12CCC(c3ccccc31)c1ccccc12`, “inactive”. Regarding `Cc1ccc(-c2cc(C(F)(F)F)nn2-c2ccc(S(N)(=O)=O)cc2)cc1`, the call was inactive.

The subject of the next experiment is Nanoluciferase (engineered Oplophorus gracilirostris luciferase). As to the kind of experiment: Primary Nanoluciferase (NLuc) qHTS assay for identification of artifact compounds. (AID 1845222).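 Note: NLuc secreted into diluted conditioned medium of S16 cells.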 As to conditions: NLuc-conditioned medium, Nano-Glo luminescence, 5 min; series mostly up to 54.1 µM. A digest of the protocol:
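NLuc from S16 cell medium (1:55) plus test compounds, 15 min, room temperature. Luminescence after Nano-Glo (1:100) addition, 5 min.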
For the compound `O=C1Cc2cc(CCN3CCN(c4nsc5ccccc45)CC3)c(Cl)cc2N1`, the compound was classed as inactive. Turning to `CC[C@@]1(O)C(=O)OCc2c1cc1n(c2=O)Cc2cc3c(CN(C)C)c(O)ccc3nc2-1`, the call was inactive. With `Cc1cc(C(C)(C)C)c(O)c(C)c1CC1=NCCN1`, the call was inactive. Still for that read-out and setting: in the case of `CC1(C)O[C@H]2CC(=O)OC[C@]23[C@H]2CC[C@@]4(C)[C@H](c5ccoc5)OC(=O)[C@H]5O[C@]54[C@]2(C)C(=O)C[C@@H]13` it was “inactive”; in that of `Clc1ccc2c(c1)C(N1CCNCC1)=Nc1ccccc1O2`, “inactive”; in that of `O=C(c1ccc(F)cc1)C1CCN(CCn2c(=O)[nH]c3ccccc3c2=O)CC1`, “inactive”. For `CNCCCC12CCC(c3ccccc31)c1ccccc12`, the compound was classed as inactive. `Cc1ccc(-c2cc(C(F)(F)F)nn2-c2ccc(S(N)(=O)=O)cc2)cc1`: the call was inactive.
